# Screens from PubChem BioAssay.
# BAZ2B inh: inhibitors of human BAZ2B bromodomain. AlphaScreen BAZ2B-H3K14Ac peptide displacement. Potency, µM (top dose mostly 114 µM), for inactives: top-dose activity change, negative = inhibition, most hits filed as inhibitors. actives 4.4% (n = 360,000); note: % is set by controls: 0 for no effect and ±100 for the full control effect; nearly all actives have a fitted effect of over 60% in size
#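 AlphaScreen luminescence quantifies BAZ2B engagement of H3K14Ac peptide; the protein and biotinylated peptide are both at 50 nM final, buffer PBS pH 7.4 with 0.01% Tween-20, all steps at room temperature.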
# G9a block: blocks human histone lysine methyltransferase G9a; Q96KQ7; G9a H3K9 monomethylation, AlphaScreen, 2 h; Potency, µM (doses to about 102 µM), for inactives: top-dose activity, negative = inhibition, most hits filed as inhibitors; actives 8.8% (n = 350,000); AID 504332; note: % is set by controls: 0 for no effect and ±100 for the full control effect; nearly all actives have a fitted effect of over 75% in size
# Target sequence (Q96KQ7 913-1193 limits assumed): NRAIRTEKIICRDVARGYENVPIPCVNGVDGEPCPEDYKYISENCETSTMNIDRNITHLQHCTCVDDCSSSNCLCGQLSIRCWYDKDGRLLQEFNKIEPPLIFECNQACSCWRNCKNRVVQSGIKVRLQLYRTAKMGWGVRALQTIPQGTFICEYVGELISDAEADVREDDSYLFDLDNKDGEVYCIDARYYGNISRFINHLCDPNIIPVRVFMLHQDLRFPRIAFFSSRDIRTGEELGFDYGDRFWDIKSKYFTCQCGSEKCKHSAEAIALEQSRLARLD
#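 AlphaScreen read-out: biotin-H3K9 peptide (500 nM) methylation by 20 nM enzyme with 20 uM SAM, 2 h at room temperature after 15 min compound preincubation; anti-monomethyl H3K9 antibody plus donor/acceptor beads, 10 min dark.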
# HP1b chromo inh: inhibitors of HP1-beta chromodomain binding to methylated histone tails; P83916; AlphaScreen HP1-beta / biotin-H3K9me3 peptide binding; Potency, µM (doses to about 114 µM), for inactives: at the highest dose activity change, negative = inhibition, most hits filed as inhibitors; actives 0.56% (n = 390,000); AID 540317; note: nearly all actives have a fitted effect of over 70% in size
# Target sequence (P83916 whole entry, looked up): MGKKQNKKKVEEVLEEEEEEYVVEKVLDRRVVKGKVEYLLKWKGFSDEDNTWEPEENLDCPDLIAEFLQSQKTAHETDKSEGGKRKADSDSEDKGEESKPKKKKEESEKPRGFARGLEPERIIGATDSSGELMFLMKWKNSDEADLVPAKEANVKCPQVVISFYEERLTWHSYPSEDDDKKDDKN
#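 AlphaScreen: HP1-beta (50 nM) preformed 30 min with biotin-H3(1-18)K9me3 peptide (50 nM) in PBS pH 7.4, 0.01% Tween-20. Compound added for 30 min at RT, then streptavidin donor/nickel chelate acceptor beads (10 ug/mL) for 30 min.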
# Sfp PPTase inh: blocks B. subtilis Sfp PPTase activity. Q9F4F7. Biochemical Sfp PPTase activity, qHTS. Potency, µM, for the others: largest response in the series, negative = inhibition, most hits filed as inhibitors. actives 3.5% (n = 310,000);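 note: the enzyme is Sfp with the accession as filed and its product quenches rhodamine fluorescence; 0% = enzyme reaction without inhibitor and -100% = no enzyme wells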
#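 Sfp 15 nM + cpd, 15 min RT; start w/ rhodamine-CoA 5 uM, BHQ-2-YbbR 12.5 uM (final); 50 mM Hepes pH 7.6, 10 mM MgCl2, 0.01% NP-40, 0.01% BSA; read 525/598 nm at 0 and 30 min.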
# JMJD2A Tudor: JMJD2A Tudor domain (human) inhibition; O75164; AlphaScreen JMJD2A-Tudor / H3K4me3 peptide binding; Potency, µM (titrated, usually from 114 µM), inactives show top-dose activity change, negative = inhibition, usual class: inhibitors; actives 4.4% (n = 390,000); note: % is set by controls: 0 for no effect and ±100 for the full control effect; nearly all actives have a fitted effect of over 50% in size
# TDP1 inh: TDP1 (human) enzyme inhibition; AID 485290; recombinant TDP1, AlphaScreen DNA substrate cleavage; Potency, µM (series often up to 130 µM), inactives show at the highest dose activity change, negative = inhibition, hits mostly inhibitors; actives 0.28% (n = 350,000); Q9NUW8; note: % is set by controls: 0 for no effect and ±100 for the full control effect; nearly all actives have a fitted effect of over 40% in size
#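 Signal: AlphaScreen proximity between streptavidin donor and anti-FITC acceptor beads on intact substrate. Reaction: Tdp1 1 nM, substrate 15 nM final, 5 min RT after 15 min compound preincubation.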
# * = called active by the depositor; ? = inconclusive; nt = no result shown; [ ] = remark or other dose. This is a sample that favours compounds with a hit; in the whole collection about 12% have one here. Calls come from the whole dose curve; as a rule, active = well fitted curve in the direction sought with a large enough effect; inconclusive = small, poorly fitted or top-dose-only effect, or another doubt; inactive = no such curve, though single readings can be large; an effect the other way counts as inactive or inconclusive. Potency is the fitted concentration of half-maximal effect.
SMILES,BAZ2B inh,G9a block,HP1b chromo inh,Sfp PPTase inh,JMJD2A Tudor,TDP1 inh
COc1ccc(NCCNc2ccc(OC)cc2)cc1,50.1µM*,8.6%[0.0925 µM],-18.2%,-3.3%,?,7.9%
O=C(O)c1ccc(C2(c3ccc(C(=O)O)cc3)OC(=O)c3ccccc32)cc1,12.2%[0.457 µM],nt,63.0%,4.5%,-8.6%,nt
CCN(CC)C(=O)CN(C)S(=O)(=O)c1cccc2nsnc12,2.2%,-1.6%[59 µM],29.9%,0.3%,-10.3%,6.8%
CCCc1cc(CNC(=O)C2CCC(=O)N(Cc3ccccc3F)C2)on1 (centres undefined),-1.5%,54.1%,34.2%[57 µM],19.3%,5.2%,1.0%
COc1ccc2c(c1)Cc1sc(NC(C)=O)nc1-2,-30.7%,-27.1%[12.7 µM],16.2%,20µM*,-25.2%,6.8%
O=C(c1c[nH]c(C(=O)C(Cl)(Cl)Cl)c1)c1ccc(F)cc1Cl,-25.0%,-70.3%[12.7 µM],7.0%,7.5%,-23.4%,5.5%
CC(C)(C)c1ccc(OCCC(=O)OCC(=O)NCc2ccccc2)cc1,15.7%,-10.0%[2.33 µM],45.7%,nt,13.1%,nt
Nc1ccc(C(=O)N(CCO)CCO)cc1,-24.2%,-3.9%,23.8%,20.5%,-8.6%,-2.4%
CCOc1ccc(CNC(=O)c2ccc3c(c2)c(C)c(C)n3C)cc1,39.8µM*,-48.2%[59 µM],-10.6%,nt,?,7.9%
COc1ccc(NC(=O)C2CCN(C(=O)c3cccs3)CC2)c(OC)c1,-32.1%,7.4%[12.7 µM],?,15.3%,28.2µM*,3.1%
Cc1cc(C)c(C#N)c(SCCN2CCOCC2)n1,-3.2%,nt,9.4%,3.2%,-9.0%,6.8%
O=S(=O)(c1ccccc1)N1CCN(c2nc(-c3cccnc3)nc3ccccc23)CC1,50.1µM*,2.8%[0.501 µM],23.9%,nt,-22.0%,6.9%
COc1ccccc1C1C2=C(CC(C)(C)CC2=O)Nc2nnnn21 (centres undefined),-27.6%,28.2µM*,8.8%,6.1%,-14.2%,3.4%
COC(=O)CSc1ncnc2c1sc1nc(-c3ccco3)c3c(c12)CC(C)(C)OC3,50.1µM*,?,nt,11.2µM*,nt,nt
C=CCN1C(=O)/C(=C/c2ccc(OC(C)=O)c(OCC)c2[N+](=O)[O-])SC1=S,11.2µM*,6.31µM*,15.8µM*,15.8µM*,25.1µM*,-1.2%
COCCN(C(=O)COC(=O)c1cc(C)oc1C)c1c(N)n(Cc2ccccc2)c(=O)[nH]c1=O,-0.4%,-9.1%,21.7%,nt,-15.2%,-0.3%
Cc1ccc(COc2cccc3cc(-c4noc(-c5ccc(C)cc5)n4)c(=O)oc23)cc1,-0.5%,3.3%[59 µM],41.3%,nt,-8.9%,0.0%
CCn1cc(CN2CCCC(CNC(=O)COc3ccccc3OC)C2)c(C)n1 (centres undefined),21.7%,nt,52.3%,10.9%,-11.6%,-1.5%
Cn1cc(SCC(=O)N2CCN(c3ccccc3)CC2)c2ccccc21,?,39.8µM*,-3.1%,-21.3%,?,7.8%
Cc1n[nH]c(=O)nc1N/N=C/c1ccco1,25.1µM*,-39.6%,14.4%,39.8µM*,?,0.0%
COC(=O)c1ccc(NC(=O)Cn2c(=O)nc(-c3ccccc3)c3ccccc32)cc1,-1.4%,32.6%[59 µM],39.9%,nt,0.7%,1.2%
Cc1c(Cc2ccccc2)sc(NC(=O)Cc2ccccc2)c1C(N)=O,nt,nt,-51.8%,nt,-31.3%,nt
COc1ccc(COC(=O)N/N=C/c2cccs2)cc1,-7.8%,1.6%,47.7%,9.5%,-15.7%,2.7%
CN(C)CCCNC(=O)C[C@H]1C[C@H](C(=O)N2CCCCC2)[C@@]2(CCc3ccccc3)c3[nH]c4cc(-c5ccco5)ccc4c3CCN2C1=O,nt,nt,?,nt,50.1µM*,4.4%[56.1 µM]
CN(C(=O)CN1C(=O)c2ccccc2S1(=O)=O)C1CCCCC1,nt,nt,27.7%,nt,0.7%,1.5%
SMILES,BAZ2B inh,G9a block,HP1b chromo inh,Sfp PPTase inh,JMJD2A Tudor,TDP1 inh
COC(=O)c1sc2cccc(F)c2c1S(=O)(=O)Nc1cc(OC)cc(OC)c1,-25.1%,0.4%[59 µM],61.6%,nt,-25.0%,8.4%
CC(C)n1cc(C(N)=S)c(=O)n(Cc2ccccc2)c1=O,-14.5%,50.1µM*,22.7%,15.7%,-7.8%,nt
COc1ccc2c(c1)c1ncnc(N3CCN(Cc4ccc5c(c4)OCO5)CC3)c1n2C,0.3%,-43.0%[59 µM],nt,-1.7%,nt,4.8%
O=C(Cn1ncc2c([nH]c3ccccc32)c1=O)N1CCc2ccccc2C1,-10.4%,-0.2%[59 µM],6.5%,20.7%,-11.1%,-1.9%
CCc1ccc(NC(=O)CCc2c(C)nc3nc(-c4cc(OC)cc(OC)c4)nn3c2C)cc1,-7.0%,1.6%[59 µM],32.9%,nt,-31.3%,2.3%
COC(=O)CCSc1cc(NCCCOC(C)=O)c([N+](=O)[O-])c2nonc12,nt,nt,8.1%[57 µM],nt,0.8%[57.1 µM],3.7%
CC(=O)N1CCCc2cc(S(=O)(=O)CCC(=O)N3CCN(c4cccc(C)c4)C(C)C3)ccc21 (centres undefined),50.1µM*,50.1µM*,-24.7%,5.6%,56.2µM*,-4.9%
CN(C)S(=O)(=O)c1ccc(NC(=O)CN2CCN(C(c3ccccc3)c3ccccc3)CC2)cc1,-2.3%,-6.5%,10.5%,16.0%,-8.3%,1.0%
Cc1nc2sccn2c1-c1csc(NCc2ccccc2)n1,?,?,?,-16.0%,63.1µM*,11.3%
CCNc1nc(NCC)nc(C(=O)Nc2ccccc2)n1,10µM*,7.7%[0.501 µM],58.4%,6.1%,79.4µM*,1.9%
CCSc1cnn(-c2ccccc2)c(=O)c1SCC,-3.3%,11.8%[59 µM],18.2%,8.5%,-8.4%,4.6%
CCC1=NN2C(=N)/C(=C\c3ccc(OCc4cc(=O)n5nc(CC)sc5n4)c(OC)c3)C(=O)N=C2S1,79.4µM*,?,-36.4%,9.4%,?,39.8µM*
O=C(NC(=S)N1CCN(c2ccc(O)cc2)CC1)c1ccco1,nt,nt,11.5%,nt,-4.9%,2.4%
Cc1nn(-c2ccccc2)c2c1N(CC(=O)N1CCN(c3cccc(Cl)c3)CC1)C(=O)CS2,-6.8%,-4.2%[59 µM],?,nt,-29.0%,7.1%
